From PubChem BioAssay (EPA / NIEHS) come the findings set out here.

The structures appear in SMILES notation. Where “and” joins values, the source holds several entries; their conditions need not be identical. Equal entries are not always repeated. Inconclusive results are not listed. Some compounds were tested as several samples or in several runs, with calls that do not always agree. Calls of active or inactive are those of the source. The calls were made as follows, unless noted: active = hit-call score of the fitted dose curve at least 0.9, where 1 is the maximum; inactive = score below 0.9.

Read-out in test [1]: Tumor necrosis factor (Homo sapiens) (UniProt P01375)
Kind of test: BSK_BT_xTNFa: BioMAP Diversity Plus: BT Assay for Tumor necrosis factor alpha (TNF-alpha) Biomarker Activity (AID 2284230). The conditions noted are these: primary human B cells with PBMC. The method, boiled down:
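Endpoint derived in the positive direction versus DMSO vehicle. Cells: B cells together with PBMC, exposed 24 h before TNF-alpha in the medium was read on the Luminex xMAP platform.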

Read-out in test [2]: Vascular cell adhesion molecule 1 (VCAM1), VCAM1 (gene 7412)
As to the kind of experiment: BSK_MyoF_VCAM1: BioMAP Diversity Plus: MyoF Assay for Vascular cell adhesion molecule 1 (VCAM1) Biomarker Activity (AID 2284231). Particulars: primary human lung fibroblasts. The method, boiled down: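 Primary human lung fibroblasts were dosed with test chemical for 24 h, then cell-surface VCAM-1 was measured by ELISA. Activity was fitted in the positive direction against DMSO as negative control and baseline.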

Read-out in test [3]: Collagen I, COL1A1 (gene 1277)
Kind of test: BSK_MyoF_CollagenI: BioMAP Diversity Plus: MyoF Assay for Collagen I Biomarker Activity (AID 2284238). The conditions noted are these: primary human lung fibroblasts. The method, boiled down: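 Human lung fibroblasts were exposed to test chemical for 24 h, then Collagen I was quantified by ELISA. Activity was fitted in the increasing direction against DMSO as the negative control and baseline.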

Read-out in test [4]: Collagen III, COL3A1 (gene 1281)
Kind of test: BSK_MyoF_CollagenIII: BioMAP Diversity Plus: MyoF Assay for Collagen III Biomarker Activity (AID 2284239). Particulars: primary human lung fibroblasts. In a few lines: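 Human lung fibroblasts were dosed with chemicals and, 24 hours later, collagen III was measured by ELISA. Activity was fitted in the positive direction against the DMSO negative-control baseline.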

Read-out in test [5]: Interleukin 17F (IL17F), IL17F (gene 112744)
Kind of test: BSK_BT_xIL17F: BioMAP Diversity Plus: BT Assay for Interleukin 17F (IL17F) Biomarker Activity (AID 2284243). The conditions noted are these: primary human B cells with PBMC. The method, boiled down:
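B cell/PBMC co-culture (human primary), 24 h compound exposure; sIL-17F by Luminex xMAP; gain-of-signal fit vs DMSO baseline.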

Read-out in test [6]: Actin alpha 1 (ACTA1), ACTA1 (gene 58)
Kind of test: BSK_MyoF_ACTA1: BioMAP Diversity Plus: MyoF Assay for Actin alpha 1 (ACTA1) Biomarker Activity (AID 2284244). Particulars: primary human lung fibroblasts. The method, boiled down: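 Human lung fibroblast (MyoF system) cultures dosed with test chemical; alpha-SMA measured by ELISA 24 h after dosing, normalized to DMSO control. Cytotoxicity tracked in parallel cultures by SRB total-protein staining.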

Read-out in test [7]: Interleukin 2 (IL2), IL2 (gene 3558)
Kind of test: BSK_BT_xIL2: BioMAP Diversity Plus: BT Assay for Interleukin 2 (IL2) Biomarker Activity (AID 2284245). The conditions noted are these: primary human B cells with PBMC. The method, boiled down: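 Human B cell plus PBMC co-culture, 24 h after chemical dosing; secreted IL-2 quantified by Luminex xMAP multiplex, fitted for signal gain against DMSO baseline.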

Read-out in test [8]: Basic fibroblast growth factor (bFGF), FGF2 (gene 2247)
Kind of test: BSK_MyoF_bFGF: BioMAP Diversity Plus: MyoF Assay for Basic fibroblast growth factor (bFGF) Biomarker Activity (AID 2284246). Particulars: primary human lung fibroblasts. The method, boiled down: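 Human lung fibroblast cultures were dosed and measured 24 h later in 96-well format. bFGF biomarker levels quantified by ELISA, with activity fitted in the positive direction against DMSO.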

Read-out in test [9]: Collagen IV, COL4A1 (gene 1282)
As to the kind of experiment: BSK_MyoF_CollagenIV: BioMAP Diversity Plus: MyoF Assay for Collagen IV Biomarker Activity (AID 2284247). The conditions noted are these: primary human lung fibroblasts. The method, boiled down:
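Primary human lung fibroblasts (MyoF system) dosed 24 h; Collagen IV measured by ELISA. Activity fitted in positive direction against DMSO; cytotoxicity tracked by SRB total-protein staining in parallel cultures.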

Test [10] in a line: CCTE_Mundy_HCI_hNP1_Casp3_7: CCTE's Caspase-Glo 3/7 Assay in human neuroprogenitor cells for Apoptosis, Mundy Lab (AID 2284240). In a few lines:
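Neuroepithelial-lineage stem cells from WA09 embryonic cells were treated with chemicals after 40–44 h of culture. Twenty-four hours later, caspase-3/7 activation was detected luminescently after a 30 min room-temperature reagent step, with DMSO as baseline.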

A short description of test [11]: CCTE_Mundy_HCI_hNP1_CellTiter: CCTE's Cell Titer-Glo 2 Assay in human neuroprogenitor cells for Viability, Mundy Lab (AID 2284241; active = hit-call score of the fitted dose curve at least 0.9, where 1 is the maximum). The method, boiled down: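 Measures ATP content in human neural progenitors derived from WA09 embryonic cells. Read-out at 26.5 hours after dosing, with DMSO serving as the negative control and baseline.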
Read-out in test [12]: Monokine induced gamma interferon (MIG), CXCL9 (gene 4283)
As to the kind of experiment: BSK_KF3CT_MIG: BioMAP Diversity Plus: KF3CT Assay for Monokine induced gamma interferon (MIG) Biomarker Activity (AID 2284248). Particulars: primary human keratinocytes with fibroblasts. The method, boiled down:
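Human keratinocyte plus foreskin fibroblast primary co-culture dosed with test chemical for 24 h; MIG level measured by ELISA and fitted in the positive direction against DMSO as baseline.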

Read-out in test [13]: Collagen I, COL1A1 (gene 1277)
As to the kind of experiment: BSK_hDFCGF_CollagenI: BioMAP Diversity Plus: hDFCGF Assay for Collagen I Biomarker Activity (AID 2284250). Particulars: primary human foreskin fibroblasts. In a few lines: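 Primary human foreskin fibroblasts exposed to chemical for 24 h; Collagen I levels measured by ELISA. Cytotoxicity checked by SRB total-protein staining in parallel cultures.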

Sequence of Tumor necrosis factor (Homo sapiens) (P01375 whole entry, looked up): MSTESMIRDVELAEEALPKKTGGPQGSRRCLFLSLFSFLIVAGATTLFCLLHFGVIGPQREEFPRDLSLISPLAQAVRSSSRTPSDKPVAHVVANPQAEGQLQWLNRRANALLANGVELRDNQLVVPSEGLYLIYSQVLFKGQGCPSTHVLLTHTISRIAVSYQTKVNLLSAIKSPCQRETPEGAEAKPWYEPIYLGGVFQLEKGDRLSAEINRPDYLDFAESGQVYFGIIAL

For `CC(C)(C)c1ccc(O)c(O)c1`, the AC50 in test [1] was 31.5 µM (active); in test [2] it was 31.5 µM (active); in test [3], 27.4 µM (active); in test [4] it was 29.2 µM (active); in test [5], 26 µM (active); in test [6] it was 29.6 µM (active). Further, the AC50 in test [8] was 30.1 µM (active); in test [9] it was 16 µM (active). In test [7], the outcome was inactive.

Take `O=P(O)(O)CCC(F)(F)C(F)(F)C(F)(F)C(F)(F)C(F)(F)C(F)(F)F`: the result in test [1], in [2], in [3], in test [4], in test [10] and in test [11] was inactive. The result in test [5], in test [6], in test [7], in test [8], in test [9] and in [12] was inactive. The result in test [13] was inactive.

As for `CN(CCO)S(=O)(=O)C(F)(F)C(F)(F)C(F)(F)C(F)(F)C(F)(F)C(F)(F)C(F)(F)C(F)(F)F`, the result in [1], in test [2], in test [4], in test [5], in test [6] and in test [7] was inactive. Moreover, the result in test [8], in test [9] and in [12] was inactive. Besides, the AC50 in [3] was 1.82 µM (active) and 2.36 µM (active); in test [5] it was 1.93 µM (active); in [13] it was 1.65 µM (active) and 879 nM (active).

For `C=CC(C)(CCC=C(C)C)OC(C)=O` (stereo not drawn), the outcome in [1], in test [2], in test [3], in test [4], in test [5] and in test [6] was inactive. Also, the outcome in test [7], in test [8] and in [9] was inactive.

For the compound `CN(C)c1ccc(C(=C2C=CC(=[N+](C)C)C=C2)c2ccccc2)cc1`, the AC50 in [1] was 0.805 µM (active); in test [2], 0.0764 µM (active); in test [3] it was 0.0082 µM (active); in [4], 0.164 µM (active); in [5] it was 0.49 µM (active); in test [6] it was 1.06 µM (active). Besides, the AC50 in test [7] was 0.432 µM (active); in [8] it was 0.647 µM (active); in [9], 1.55 µM (active).

For `O=C(O)C(F)(F)OC(F)(F)C(F)(F)OC(F)(F)C(F)(F)OC(F)(F)C(F)(F)C(F)(F)C(F)(F)F`, the AC50 in test [1] was 48.6 µM (active) and 53.5 µM (active); in [2], 12.5 µM (active) and 12.3 µM (active); in test [3], 9.61 µM (active) and 5.9 µM (active); in test [4] it was 6.08 µM (active) and 4.89 µM (active); in [5] it was 49.6 µM (active) and 47 µM (active); in test [6], 4.11 µM (active). For the same compound, the AC50 was 44.9 µM (active) in [7]; 16.8 µM (active) and 14 µM (active) in test [8]; 29.6 µM (active) and 27.5 µM (active) in test [12]; 30 µM (active) in test [13]. Moreover, the outcome in test [6], in [7] and in [9] was inactive.

Regarding `OCCN1CN(CCO)CN(CCO)C1`, the AC50 in test [1] is 34.1 µM (active); in test [5], 20 µM (active); in [7], 31.3 µM (active). Further, the outcome in [2], in test [3], in [4], in [6], in test [8] and in [9] was inactive.

`CCCCCCCCCCCCCCCCCC[N+](C)(C)Cc1ccccc1`: the AC50 in test [1] was 3.16 µM (active); in [2] it was 2.72 µM (active); in test [3], 1.02 µM (active); in test [4], 2.09 µM (active); in test [5], 2.42 µM (active); in [6], 2.7 µM (active). The AC50 in [7] was 1.97 µM (active); in test [8], 3.06 µM (active). Also, the result in test [9] was inactive.

In the case of `Oc1cc2ccccc2cc1O`, the outcome in [1], in test [2], in test [3], in [4], in test [5] and in [6] was inactive. Moreover, the outcome in test [7], in test [8] and in test [9] was inactive.

In the case of `O=C(CC(=O)C(F)(F)C(F)(F)C(F)(F)F)c1cccs1`, the AC50 is 35.6 µM (active) and 39.6 µM (active) in [1]; 17.8 µM (active) and 7.76 µM (active) in test [3]; 8.37 µM (active) and 7.86 µM (active) in [4]; 23.2 µM (active) and 25.1 µM (active) in [5]; 7.95 µM (active) in test [6]; 55.6 µM (active) and 46.2 µM (active) in test [7]. For the same compound, the figures for the AC50 in test [9] and in [13] were 8.25 µM (active) and 8.04 µM (active), respectively. In addition, the outcome in test [2], in test [10], in test [11], in [6], in test [8] and in [9] was inactive. Besides, the outcome in [12] and in test [13] was inactive.
